Calls of active or inactive are those of the source. Unless noted, no rule for the calls is given here.
Key:
[1] = compounds binding Alexa647 anti-His antibody – biochemical, small-molecule microarray, 635 nm fluorescence, artefact control for SMM control protein annotation, primary screen (AID 1128); conditions: higher = more signal;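 also: score merges feature fluorescence with signal-to-noise for each printed compound spot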
[2] = tested on: Human papillomavirus type 1a E7 protein (residues 1-88); assay: HPV1a E7 small-molecule binders, primary screen, biochemical, small-molecule microarray, residues 1-88, 635 nm (AID 1129); conditions: small-molecule microarray binding, fluorescence 635 nm; higher = more signal
[3] = molecular target: Focal adhesion kinase 1 (Homo sapiens) (UniProt Q05397); assay: PTK2 protein binding on printed compound slides – biochemical, small-molecule microarray, 635/667 nm fluorescence, BSA, DTT, primary screen (AID 1130); conditions: 635 nm fluorescence, higher = more signal;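 also: composite of spot emission at 667 nm and signal to noise over triplicate slides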
Focal adhesion kinase 1 (Homo sapiens), sequence (Q05397 whole entry, looked up): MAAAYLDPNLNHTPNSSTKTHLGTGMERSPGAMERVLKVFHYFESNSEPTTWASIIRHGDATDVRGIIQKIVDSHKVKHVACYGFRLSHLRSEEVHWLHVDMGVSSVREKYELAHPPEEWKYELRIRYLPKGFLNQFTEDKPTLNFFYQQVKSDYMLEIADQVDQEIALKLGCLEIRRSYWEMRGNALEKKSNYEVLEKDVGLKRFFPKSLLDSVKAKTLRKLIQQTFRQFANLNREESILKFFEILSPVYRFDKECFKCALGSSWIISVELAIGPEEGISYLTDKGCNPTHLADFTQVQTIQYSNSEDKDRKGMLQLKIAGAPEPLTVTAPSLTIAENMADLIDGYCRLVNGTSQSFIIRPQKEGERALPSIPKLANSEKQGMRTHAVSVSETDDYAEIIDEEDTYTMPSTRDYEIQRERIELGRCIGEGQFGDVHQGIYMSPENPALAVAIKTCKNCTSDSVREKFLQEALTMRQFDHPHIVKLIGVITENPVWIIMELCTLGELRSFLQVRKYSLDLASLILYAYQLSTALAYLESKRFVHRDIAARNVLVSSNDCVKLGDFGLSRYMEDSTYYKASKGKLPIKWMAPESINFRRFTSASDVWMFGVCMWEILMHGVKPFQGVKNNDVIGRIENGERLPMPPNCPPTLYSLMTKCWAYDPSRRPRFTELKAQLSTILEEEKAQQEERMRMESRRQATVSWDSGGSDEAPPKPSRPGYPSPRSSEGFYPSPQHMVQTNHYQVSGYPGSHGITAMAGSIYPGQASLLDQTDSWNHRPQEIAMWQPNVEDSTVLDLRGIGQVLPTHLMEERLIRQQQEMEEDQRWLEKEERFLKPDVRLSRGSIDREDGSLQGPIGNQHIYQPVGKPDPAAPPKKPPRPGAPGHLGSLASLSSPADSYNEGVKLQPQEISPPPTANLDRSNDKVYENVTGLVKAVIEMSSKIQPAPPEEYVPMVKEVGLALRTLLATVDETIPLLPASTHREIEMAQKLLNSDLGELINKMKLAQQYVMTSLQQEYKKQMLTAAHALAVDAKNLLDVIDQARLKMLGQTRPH

[4] = tested on: Fibrinogen (Alexa647-labelled); assay: Alexa647-fibrinogen binding to printed small molecules – biochemical, small-molecule microarray, 635/667 nm fluorescence, artefact control for SMM control-protein annotation, profiling panel (AID 1131); conditions: fibrinogen-A647 binding fluorescence, higher = more signal;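 also: z-score merges 667 nm fluorescence with per-spot signal-to-noise over triplicate slides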
[5] = molecular target: Follistatin (Homo sapiens) (UniProt P19883); assay: FST protein binding to printed compounds – biochemical, small-molecule microarray, 635/667 nm fluorescence, primary screen (AID 1132); conditions: 635 nm fluorescence, higher = more signal
Follistatin (Homo sapiens), sequence (P19883 whole entry, looked up): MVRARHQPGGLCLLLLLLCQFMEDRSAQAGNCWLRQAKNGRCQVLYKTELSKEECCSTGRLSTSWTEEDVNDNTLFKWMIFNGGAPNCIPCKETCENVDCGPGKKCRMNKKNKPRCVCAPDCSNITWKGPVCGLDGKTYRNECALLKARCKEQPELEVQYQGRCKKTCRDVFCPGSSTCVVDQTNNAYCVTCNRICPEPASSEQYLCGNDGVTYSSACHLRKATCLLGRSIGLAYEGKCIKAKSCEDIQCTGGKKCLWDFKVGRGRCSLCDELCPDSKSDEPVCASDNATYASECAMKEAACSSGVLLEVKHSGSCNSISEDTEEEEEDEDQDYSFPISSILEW

[6] = molecular target: Fibroblast growth factor 2 (Homo sapiens) (UniProt P09038); assay: basic fibroblast growth factor binding to printed compounds – biochemical, small-molecule microarray, 635/667 nm fluorescence, primary screen (AID 1133); conditions: FGF2, fluorescence 635/667, higher = more signal
Fibroblast growth factor 2 (Homo sapiens), sequence (P09038 whole entry, looked up): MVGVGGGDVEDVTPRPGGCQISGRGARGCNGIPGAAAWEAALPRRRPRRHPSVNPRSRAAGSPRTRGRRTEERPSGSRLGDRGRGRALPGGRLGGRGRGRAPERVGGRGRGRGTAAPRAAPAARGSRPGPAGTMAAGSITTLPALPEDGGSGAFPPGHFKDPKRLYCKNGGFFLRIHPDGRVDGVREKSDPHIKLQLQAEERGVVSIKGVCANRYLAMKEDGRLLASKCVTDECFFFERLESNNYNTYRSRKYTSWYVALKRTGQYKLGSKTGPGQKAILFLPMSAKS

[7] = JC-1 mitochondrial potential readout, lung cancer cells – cell-based, A549, JC-1 fluorescence, basal, 24 h, 100 nL, profiling panel (AID 1138); conditions: higher = more signal;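 also: A549 lung adenocarcinoma cells under basal conditions with no added stimulus; test concentration not given here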
[8] = tested on: Lefty1; assay: Lefty1 protein binding to printed compounds – biochemical, small-molecule microarray, 635/667 nm fluorescence, primary screen (AID 1139); conditions: fluorescence 635/667, higher = more signal
[9] = tested on: wheat germ agglutinin (Triticum aestivum), Alexa647-labelled; assay: Alexa647-WGA lectin binding to printed small molecules – biochemical, small-molecule microarray, 635/667 nm fluorescence, artefact control for SMM control-protein annotation, profiling panel (AID 1140); conditions: WGA-A647 binding, 635 nm fluorescence, higher = more signal;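 also: score merges 667 nm feature emission with signal to noise over triplicate slides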
[10] = molecular target: Luciferin 4-monooxygenase (Photinus pyralis) (UniProt P08659); assay: inhibition of purified Photinus pyralis luciferase – biochemical, luminescence, purified enzyme, 2006 set, primary screen (AID 1141); conditions: purified firefly luciferase, SteadyGlo luminescence, 30 min; higher = more signal, called active from +8 up or from −8 down;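 also: cell-free assay with purified firefly luciferase at 100 ng per well in PBS; test concentration not given here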
Luciferin 4-monooxygenase (Photinus pyralis), sequence (P08659 whole entry, looked up): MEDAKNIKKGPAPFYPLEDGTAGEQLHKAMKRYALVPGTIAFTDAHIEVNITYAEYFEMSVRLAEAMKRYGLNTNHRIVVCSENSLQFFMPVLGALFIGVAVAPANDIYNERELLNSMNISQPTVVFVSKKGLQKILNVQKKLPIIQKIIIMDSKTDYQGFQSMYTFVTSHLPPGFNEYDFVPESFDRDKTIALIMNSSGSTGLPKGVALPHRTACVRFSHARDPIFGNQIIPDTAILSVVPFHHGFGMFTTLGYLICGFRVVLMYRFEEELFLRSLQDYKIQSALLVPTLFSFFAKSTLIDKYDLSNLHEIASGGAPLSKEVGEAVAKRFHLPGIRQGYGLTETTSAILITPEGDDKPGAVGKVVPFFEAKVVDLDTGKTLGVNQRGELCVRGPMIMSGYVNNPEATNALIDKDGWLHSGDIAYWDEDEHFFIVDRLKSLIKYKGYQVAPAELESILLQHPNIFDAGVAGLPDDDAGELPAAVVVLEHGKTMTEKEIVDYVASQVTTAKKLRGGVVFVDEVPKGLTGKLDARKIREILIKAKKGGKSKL

[11] = tested on: Wnt5a (protein binding on small-molecule microarray); assay: small molecules binding Wnt5a protein – biophysical, small-molecule microarray, 635/667 nm fluorescence, primary screen (AID 1142); conditions: 635 nm fluorescence, higher = more signal;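 also: fluorescence read at 667 nm with signal to noise per printed feature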
[12] = ATP-based viability of Huh7 replicon cells – cell-based, CellTiter-Glo luminescence, basal, 48 h, cytotoxicity control for HCV replication inhibitor project, primary screen (AID 1143); conditions: higher = more signal, called active from +8 up or from −8 down;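 also: Huh7 hepatoma cells carrying a hepatitis C replication reporter with no stimulus; test concentration not given here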
[13] = Pseudomonas biofilm growth suppression – PAO1 strain, BacTiter-Glo luminescence, LB-PBS, primary screen (AID 1144); conditions: P. aeruginosa PAO1 biofilm, 12 h, higher = more signal
[14] = basal CRE-LacZ reporter activity in PC12 – cell-based, unstimulated, primary screen (AID 1145); conditions: no forskolin, luminescence, 4.5 h, higher = more signal, called active from +8 up or from −8 down
[15] = forskolin-driven CRE-LacZ activity in PC12 – cell-based, CRE-LacZ reporter, forskolin-stimulated, primary screen (AID 1146); conditions: luminescence, 4.5 h, higher = more signal, called active from +8 up or from −8 down;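 also: PC12 cells with 6xCRE LacZ reporter stimulated by forskolin 10 µM; beta-galactosidase reporter signal reflecting CREB driven transcription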
[16] = molecular target: Streptavidin (Streptomyces avidinii) (UniProt P22629); assay: compounds binding control protein streptavidin – biophysical, small-molecule microarray, 635/667 nm fluorescence, artefact control for SMM compound annotation, primary screen (AID 1147); conditions: higher = more signal;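 also: signal reflects streptavidin binding to arrayed compounds as a control protein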
Streptavidin (Streptomyces avidinii), sequence (P22629 whole entry, looked up): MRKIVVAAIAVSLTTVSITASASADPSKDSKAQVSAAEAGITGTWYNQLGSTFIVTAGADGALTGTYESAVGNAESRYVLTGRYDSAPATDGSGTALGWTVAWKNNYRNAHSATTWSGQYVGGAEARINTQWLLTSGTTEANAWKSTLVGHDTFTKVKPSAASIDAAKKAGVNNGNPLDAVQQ

[17] = probe aInhba binding on compound microarray – biochemical, small-molecule microarray, 635/667 nm fluorescence, primary screen (AID 1148); conditions: higher = more signal;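 also: score merges 667nm spot fluorescence with signal-to-noise for antibody binding to printed compounds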
[18] = molecular target: Torsin-1A (Homo sapiens) (UniProt O14656); assay: TOR1A wild-type binding on microarray – cell lysate, small-molecule microarray, lysate, 635/667 nm, primary screen (AID 1149); conditions: COS7 hTOR1A-WT lysate, 635 nm fluorescence, higher = more signal
Torsin-1A (Homo sapiens), sequence (O14656 whole entry, looked up): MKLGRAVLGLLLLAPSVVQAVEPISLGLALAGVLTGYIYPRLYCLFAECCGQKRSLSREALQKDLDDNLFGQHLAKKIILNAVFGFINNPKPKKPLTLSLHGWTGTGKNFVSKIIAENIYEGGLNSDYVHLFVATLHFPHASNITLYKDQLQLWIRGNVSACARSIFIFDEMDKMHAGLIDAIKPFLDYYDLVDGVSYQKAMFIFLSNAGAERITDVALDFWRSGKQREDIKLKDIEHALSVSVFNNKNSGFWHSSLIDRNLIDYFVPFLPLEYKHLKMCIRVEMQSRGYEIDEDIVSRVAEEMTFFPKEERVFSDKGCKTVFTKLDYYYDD

[19] = molecular target: Torsin-1A (Homo sapiens) (UniProt O14656); assay: torsin A mutant lysate binding on microarrays – cell lysate, small-molecule microarray, COS7 lysate, 635/667 nm fluorescence, primary screen (AID 1150); conditions: COS7 hTOR1A mutant lysate, 635 nm fluorescence, higher = more signal;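 also: score pools 667 nm emission and signal to noise measuring lysate protein binding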
[20] = tested on: Sonic hedgehog protein (Shh); assay: Sonic hedgehog microarray binding compounds – biochemical, small-molecule microarray, 635/667 nm fluorescence, primary screen (AID 1151); conditions: 635 nm fluorescence, higher = more signal;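 also: Shh protein binding to compounds spotted on small-molecule microarray slides; score combines spot fluorescence intensity with signal-to-noise across triplicate slides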

Compound	composite z-score [1]	composite z-score [2]	composite z-score [3]	composite z-score [4]	composite z-score [5]	composite z-score [6]	z-score [7]	composite z-score [8]	composite z-score [9]	z-score [10]	composite z-score [11]	z-score [12]	z-score [13]	z-score [14]	z-score [15]	composite z-score [16]	composite z-score [17]	composite z-score [18]	composite z-score [19]	composite z-score [20]
CCCCN1CC=CC23O[C@@H]4/C=C\CCC(C)OC(=O)C4[C@H]2C(=O)N(CCCO)[C@@H]3C1=O (stereo not given in full)	1.41	-0.708	-0.198	-0.992	-0.885	-1.24	-0.573	-0.46	-0.588	0.821 (inactive)	-0.636	-0.183 (inactive)	1.21 (inactive)	0.0605 (inactive)	0.0507 (inactive)	-0.774	-0.247	-1.54	-1.15	-0.36
C=CCN1C(=O)[C@]2(CCC(=O)OC(C)(C)C)N=C(c3ccc(OCCCO)cc3)O[C@@H]2c2ccccc21	2.42	0.944	0.469	0.317	1.19	-0.132	0.859	0.467	0.27	-5.66 (inactive)	0.176	-3.67 (inactive)	-0.149 (inactive)	0.124 (inactive)	-1.99 (inactive)	0.0475	0.0631	-0.0806	0.19	1.71
Cc1ccccc1C(O)C1C=CC2C(=O)NC(=O)C2N1Nc1ccccn1 (stereo not given)	0.744	0.108	0.0312	0.693	-0.145	-0.227	0.0755	-0.0955	0.159	-0.792 (inactive)	-0.155	1.14 (inactive)	-0.767 (inactive)	-0.708 (inactive)	-0.474 (inactive)	-0.15	-0.102	0.248	0.0151	-0.224
C=CC[C@]1(C(=O)N2CCCCC2)N=C(c2ccc(OCCCO)cc2)O[C@H]1c1ccccc1CN=[N+]=[N-]	1.33	1.24	0.293	1.01	1.29	0.524	1.29	0.228	0.657	0.498 (inactive)	0.518	-4.07 (inactive)	-1.44 (inactive)	1.45 (inactive)	1.86 (inactive)	0.997	0.121	0.0016	0.361	-0.27
C=CCC(OC(C)=O)[C@@H]1[C@@H](N(Cc2cccc3ccccc23)C(=O)Cc2ccc(OC)cc2)c2cc(OCCCO)ccc2N1C(=O)c1ccc(-c2ccccc2)cc1 (stereo not given in full)	-0.328	-0.127	0.0862	0.701	0.662	0.394	0.0256	-0.47	0.297	0.828 (inactive)	-0.213	-1.22 (inactive)	1.16 (inactive)	0.106 (inactive)	-0.375 (inactive)	0.107	-0.0762	-0.452	0.0437	0.112
O=C1OCCC=C[C@H]2OC34C=CCN(Cn5nnc6ccccc65)C(=O)[C@H]3N(CCCO)C(=O)[C@@H]4C12 (stereo not given in full)	-0.0275	-1.46	-0.519	-0.975	-0.676	-0.446	-0.9	-0.935	-0.0152	0.0251 (inactive)	-0.197	-2.61 (inactive)	-0.413 (inactive)	-0.903 (inactive)	-0.242 (inactive)	-1.01	-0.161	-0.444	-2.04	-0.128
COCCOC(=O)N1C(=O)[C@@]2(c3cc(C#CC4=CCCCC4)ccc31)[C@H](c1ccccc1OCCO)N1[C@H](c3ccccc3)[C@H](c3ccccc3)OC(=O)[C@H]1[C@@H]2C(=O)N1CCN(c2ncccn2)CC1	0.624	1.15	0.732	0.635	0.76	0.779	-1.05	0.772	0.343	-1.47 (inactive)	0.471	-4.96 (inactive)	-1.23 (inactive)	-1.28 (inactive)	-0.752 (inactive)	0.407	0.181	0.0128	0.202	0.942
COCCOC(=O)N1C(=O)[C@@]2(c3cc(C#CCCO)ccc31)[C@H](c1ccc(OCCO)cc1)N1[C@H](c3ccccc3)[C@H](c3ccccc3)OC(=O)[C@H]1[C@@H]2C(=O)Nc1nc2ccccc2s1	0.872	1.15	0.479	0.817	1.32	0.759	-2.37	1.41	1.13	-2.18 (inactive)	0.508	-0.218 (inactive)	0.56 (inactive)	-0.618 (inactive)	-0.267 (inactive)	1.13	0.358	0.266	0.0474	1.97
CCOC(=O)C[C@H]1[C@H](OC(=O)c2ccccc2-c2ccccc2)[C@@H](NC(=O)c2ccc3ccccc3c2)c2cc(OCCCO)ccc2N1C(=O)c1ccccc1	1.49	0.844	0.288	0.609	0.91	1.08	1.04	0.868	-0.0223	-0.124 (inactive)	0.331	-0.399 (inactive)	1.6 (inactive)	2.94 (inactive)	-0.0955 (inactive)	0.157	0.102	0.0464	0.472	0.536
COc1ccc([Si](C)(C)[C@@H]2[C@@H](CCO)O[C@]3(C(=O)N(Cc4ccccc4)c4ccc(N5CCOC5=O)cc43)[C@H]2C)cc1	0.515	1.11	-0.0211	0.661	0.36	0.19	-0.771	0.49	0.896	0.6 (inactive)	0.0035	-5.88 (inactive)	-1.37 (inactive)	3.23 (inactive)	-0.205 (inactive)	0.242	-0.016	0.151	0.817	1.39
